Experiment [1] is described as follows: ATG_GLI_CIS: Attagene CIS-FACTORIAL HepG2 Assay for human Zinc Finger Protein GLI1 (AID 2282945). Particulars: HepG2, Attagene cis-factorial reporter mRNA, GLI element; actives raise or lower the signal. The procedure, abridged:
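Bidirectional curve fits relative to DMSO, using reporter mRNA levels from RT-PCR plus capillary electrophoresis. Cells were HepG2 transiently carrying cis-regulated reporter constructs, harvested 24 h after dosing.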

The target of experiment [2] is Bile acid receptor (Homo sapiens) (UniProt Q96RI1). As to the kind of experiment: ATG_IR1_CIS: Attagene CIS-FACTORIAL HepG2 Assay for human Nuclear Receptor Subfamily 1 Group H Member 4 (NR1H4), IR1 submotif (AID 2282946). Particulars: IR1 reporter transcription, actives raise or lower the signal. The method in brief:
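Cells (human HepG2) carry transiently transfected cis-promoter reporter transcription units. Compounds are incubated 24 h, total RNA is reverse-transcribed and amplified, and labelled fragments are resolved by capillary electrophoresis. Curves use DMSO as baseline.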

Experiment [3] in a line: ATG_GRE_CIS: Attagene CIS-FACTORIAL HepG2 Assay for human Glucocorticoid Response Elements (GRE) (AID 2282947). As to conditions: HepG2 GRE cis-reporter, Attagene multiplex mRNA; actives raise or lower the signal. The method in brief:
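Transient MRTU transfection of human HepG2 liver cells; cis-regulated reporters report endogenous factors. 24 h dosing → RNA isolation → RT-PCR → 6-FAM primer extension → HpaI cut → CE fragment analysis. Bidirectional fit, DMSO negative control.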

Experiment [4] in a line: ATG_ISRE_CIS: Attagene CIS-FACTORIAL HepG2 Assay for human Interferon Regulatory Factor 1 (IRF1) binding to an Interferon-Stimulated Response Element (ISRE) (AID 2282948). As to conditions: HepG2 ISRE cis-reporter (Attagene), mRNA transcription readout; actives raise or lower the signal. The procedure, abridged: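 Quantitation relies on labelled RT-PCR fragments separated by capillary electrophoresis. Human HepG2 cells bearing cis-promoter reporter constructs were treated 24 h; DMSO served as baseline for bidirectional fitting.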

Experiment [5] is described as follows: ATG_M_32_CIS: Attagene CIS-FACTORIAL HepG2 Assay for M32 Transcription Factor (Internal Marker) (AID 2282949).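 Note: background control marker of the multiplexed CIS panel rather than a real target.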 Particulars: HepG2 Attagene cis-factorial M32 reporter, mRNA; actives raise or lower the signal. The procedure, abridged: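 Fluorescent capillary electrophoresis peaks of HpaI-digested, FAM-labelled RT-PCR reporter products give the signal. Source: transiently transfected human liver HepG2 cells, 24 h after chemical dosing; bidirectional fitting against DMSO.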

Experiment [6] in a line: ATG_M_06_CIS: Attagene CIS-FACTORIAL HepG2 Assay for M06 Transcription Factor (Internal Marker) (AID 2282950). Particulars: HepG2 Attagene CIS-FACTORIAL M06 internal marker reporter; actives raise or lower the signal. The method in brief: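 Serves as a background control readout. Transfected HepG2 exposed to compounds for 24 h, then reporter transcripts quantified by fluorescent RT-PCR and capillary electrophoresis. Both directions fitted against DMSO baseline.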

The target in experiment [7] is Hypoxia-inducible factor 1-alpha (Homo sapiens) (UniProt Q16665). Kind of experiment: ATG_HIF1a_CIS: Attagene CIS-FACTORIAL HepG2 Assay for human Hypoxia Inducible Factor 1 (HIF1A) (AID 2282951). Particulars: HepG2 Attagene cis-factorial HIF1a reporter transcription; actives raise or lower the signal. The method in brief:
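Endogenous-TF cis reporter readout, human HepG2 cells, 24 h incubation; mRNA detected via RT-PCR and capillary electrophoresis fluorescence; DMSO-normalised bidirectional fitting.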

Experiment [8] has as its target Hepatocyte nuclear factor 6 (Homo sapiens) (UniProt Q9UBC0). Kind of experiment: ATG_HNF6_CIS: Attagene CIS-FACTORIAL HepG2 Assay for human Hepatocyte Nuclear Factor 6 (HNF6) (AID 2282952). As to conditions: HepG2 Attagene cis-factorial HNF6 reporter transcription; actives raise or lower the signal. The procedure, abridged: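 Reporter mRNA induction or loss in HepG2 after 24 h exposure; transient cis-MRTU transfection; fragments quantified by capillary electrophoresis; bidirectional analysis, DMSO as negative control.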

Experiment [9] can be described thus: ATG_MRE_CIS: Attagene CIS-FACTORIAL HepG2 Assay for human Metal Responsive Element (MRE) (AID 2282954). Particulars: HepG2 MRE cis-reporter transcription, Attagene multiplex; actives raise or lower the signal. The method in brief:
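Transient MRTU transfection of HepG2 (FuGene 6); 24 h dosing; total RNA → oligo(dT) RT, PCR, 6-FAM primer extension, HpaI cut, CE. Bidirectional fit vs DMSO.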

Experiment [10] in a line: ATG_PBREM_CIS: Attagene CIS-FACTORIAL HepG2 Assay for human Phenobarbital-responsive Enhancer Module (PBREM) (AID 2282955). As to conditions: HepG2 PBREM cis-reporter, Attagene multiplexed transcription; actives raise or lower the signal. The method in brief: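 Readout: reporter mRNA, fluorescent RT-PCR fragments separated by capillary electrophoresis. System: HepG2 transiently transfected with cis-regulated reporter units. Exposure: 24 h. Analysis: bidirectional, DMSO baseline.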

The target of experiment [11] is Paired box protein Pax-6 (Homo sapiens) (UniProt P26367). As to the kind of experiment: ATG_Pax6_CIS: Attagene CIS-FACTORIAL HepG2 Assay for human Paired Box 6 (PAX6) (AID 2282956). As to conditions: HepG2 CIS-FACTORIAL PAX6 reporter transcription, RNA readout; actives raise or lower the signal. The method in brief:
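After twenty-four hours of chemical exposure, transfected HepG2 cells are harvested for RNA. Cis-promoter reporter transcripts are amplified, fluorescently labelled and sized by capillary electrophoresis, with gain and loss of signal scored against DMSO.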

Experiment [12] is described as follows: ATG_PXRE_CIS: Attagene CIS-FACTORIAL HepG2 Assay for human Pregnane X Receptor Element (PXRE) (AID 2282957). As to conditions: HepG2 Attagene CIS-FACTORIAL PXRE reporter, mRNA; actives raise or lower the signal. The procedure, abridged:
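Transiently transfected HepG2 cells were dosed and incubated for 24 h. RNA was then isolated, DNase-treated, reverse-transcribed and reporter sequences amplified. Labeled, HpaI-digested fragments were quantified by capillary electrophoresis against DMSO.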

Experiment [13] in a line: ATG_PPRE_CIS: Attagene CIS-FACTORIAL HepG2 Assay for human Peroxisome Proliferator-activated Response Element (PPRE) (AID 2282958). Particulars: HepG2 PPRE cis-element reporter, Attagene transcription factor profiling; actives raise or lower the signal. The procedure, abridged: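 After human HepG2 hepatoma cells were transiently transfected with cis-promoter reporter constructs, they were exposed to test chemicals for 24 hours. Reporter RNA was then reverse-transcribed, PCR-amplified, FAM-labeled, HpaI-digested and quantified by capillary electrophoresis.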

Experiment [14] in a line: ATG_RORE_CIS: Attagene CIS-FACTORIAL HepG2 Assay for human RAR-related Orphan Receptor Element (RORE) (AID 2282959). As to conditions: HepG2 Attagene cis-factorial RORE reporter, mRNA; actives raise or lower the signal. The procedure, abridged: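 Measured here: transcript induction of a cis-regulated reporter in HepG2 cells transiently transfected via FuGene 6. After 24 h, RNA was processed by RT-PCR and fluorescent capillary electrophoresis; DMSO defined baseline activity.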

Experiment [15] concerns the target Transcription factor Sp1 (Homo sapiens) (UniProt P08047). As to the kind of experiment: ATG_Sp1_CIS: Attagene CIS-FACTORIAL HepG2 Assay for human Specificity Protein 1 (Sp1) (AID 2282961). As to conditions: HepG2 Sp1 cis-reporter transcription, actives raise or lower the signal. The method in brief:
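After transient transfection of HepG2 cells with cis-promoter reporter units and 24 h chemical treatment, reporter transcripts were quantified by RT-PCR and capillary electrophoresis fluorescence. Gain- and loss-of-signal fitted against DMSO.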

Experiment [16] in a line: ATG_SREBP_CIS: Attagene CIS-FACTORIAL HepG2 Assay for human Sterol Regulatory Element Binding (SREBP) (AID 2282962). As to conditions: HepG2 Attagene cis-factorial SREBP reporter, mRNA; actives raise or lower the signal. The method in brief:
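Twenty-four hours after chemical dosing of transfected HepG2 cultures, reporter RNA was converted to cDNA, amplified, end-labelled with 6-FAM and resolved by capillary electrophoresis. Responses were fitted relative to DMSO.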

Experiment [17] concerns the target Signal transducer and activator of transcription 3 (Homo sapiens) (UniProt P40763). As to the kind of experiment: ATG_STAT3_CIS: Attagene CIS-FACTORIAL HepG2 Assay for human Signal Transducer and Activator of Transcription 3 (STAT3) (AID 2282963). Particulars: HepG2, Attagene cis-factorial STAT3 reporter transcription; actives raise or lower the signal. The method in brief:
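Endogenous STAT3-responsive cis-element activity was read in transiently transfected HepG2 cells after 24 h treatment. Reporter transcripts were quantified via RT-PCR and capillary electrophoresis, with DMSO as negative control and bidirectional curve fitting.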

A short description of experiment [18]: ATG_TA_CIS: Attagene CIS-FACTORIAL HepG2 Assay for human TA Basal Promoter (AID 2282964). As to conditions: HepG2 Attagene CIS-factorial TA basal promoter reporter; actives raise or lower the signal. The procedure, abridged: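 Background-control readout: TA basal promoter reporter mRNA, fitted in both directions relative to DMSO. Measured by RT-PCR and capillary electrophoresis 24 hours after treating HepG2 human liver cells transiently carrying multiplexed cis-regulated reporter constructs.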

A short description of experiment [19]: ATG_Sox_CIS: Attagene CIS-FACTORIAL HepG2 Assay for human SRY-box transcription factor (SOX) (AID 2282960). As to conditions: HepG2 Attagene cis-factorial SOX reporter, mRNA; actives raise or lower the signal. The procedure, abridged:
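Using transiently transfected HepG2 cells, reporter transcription driven by cis elements was assessed 24 h after dosing. Signal was fluorescence of capillary-separated RT-PCR products, with DMSO defining baseline activity.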

For experiment [20], the target named is Heat shock factor protein 1 (Homo sapiens) (UniProt Q00613). As to the kind of experiment: ATG_HSE_CIS: Attagene CIS-FACTORIAL HepG2 Assay for human Heat Shock Transcription Factor 1 (HSE) (AID 2282953). Particulars: HepG2 HSE cis-reporter, Attagene RNA transcription; actives raise or lower the signal. The method in brief: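 Endogenous transcription factor activity in transiently transfected HepG2, read as reporter mRNA by RT-PCR with fluorescent capillary electrophoresis after 24 h. Gain or loss of signal fitted versus DMSO baseline.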
Heat shock factor protein 1 (Homo sapiens), sequence (Q00613 whole entry, looked up): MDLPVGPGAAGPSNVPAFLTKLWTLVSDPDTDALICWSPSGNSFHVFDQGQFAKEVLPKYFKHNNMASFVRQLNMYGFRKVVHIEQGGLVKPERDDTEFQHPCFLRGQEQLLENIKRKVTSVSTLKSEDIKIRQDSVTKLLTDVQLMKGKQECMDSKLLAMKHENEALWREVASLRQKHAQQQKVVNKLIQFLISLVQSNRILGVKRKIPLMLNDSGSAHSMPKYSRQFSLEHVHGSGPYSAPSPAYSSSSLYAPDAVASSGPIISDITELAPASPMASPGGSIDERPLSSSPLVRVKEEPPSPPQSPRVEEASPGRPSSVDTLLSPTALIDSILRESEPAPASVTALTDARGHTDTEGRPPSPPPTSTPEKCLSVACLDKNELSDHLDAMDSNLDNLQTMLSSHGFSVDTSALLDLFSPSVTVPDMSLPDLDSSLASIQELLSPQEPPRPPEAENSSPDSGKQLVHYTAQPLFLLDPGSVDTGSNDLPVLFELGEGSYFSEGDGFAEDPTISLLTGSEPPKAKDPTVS

The source made the active and inactive calls. Rule for the calls: active = hit-call score of the fitted dose curve at least 0.9, where 1 is the maximum; inactive = score below 0.9.

Bile acid receptor (Homo sapiens), sequence (Q96RI1 whole entry, looked up, the tested form may be a part): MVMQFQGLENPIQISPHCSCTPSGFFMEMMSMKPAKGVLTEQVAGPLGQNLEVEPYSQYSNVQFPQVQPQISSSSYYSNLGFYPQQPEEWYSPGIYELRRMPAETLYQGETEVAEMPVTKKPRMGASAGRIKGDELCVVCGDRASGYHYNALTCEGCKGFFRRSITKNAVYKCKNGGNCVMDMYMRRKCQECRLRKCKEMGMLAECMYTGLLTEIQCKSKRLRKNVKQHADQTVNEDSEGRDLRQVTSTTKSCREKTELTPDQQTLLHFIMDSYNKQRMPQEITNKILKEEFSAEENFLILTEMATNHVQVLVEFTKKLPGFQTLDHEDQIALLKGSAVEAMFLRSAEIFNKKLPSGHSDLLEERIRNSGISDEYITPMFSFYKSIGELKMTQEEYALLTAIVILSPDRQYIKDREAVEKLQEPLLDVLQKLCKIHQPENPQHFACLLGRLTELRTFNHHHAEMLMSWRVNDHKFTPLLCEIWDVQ
Hepatocyte nuclear factor 6 (Homo sapiens), sequence (Q9UBC0 whole entry, looked up, the tested form may be a part): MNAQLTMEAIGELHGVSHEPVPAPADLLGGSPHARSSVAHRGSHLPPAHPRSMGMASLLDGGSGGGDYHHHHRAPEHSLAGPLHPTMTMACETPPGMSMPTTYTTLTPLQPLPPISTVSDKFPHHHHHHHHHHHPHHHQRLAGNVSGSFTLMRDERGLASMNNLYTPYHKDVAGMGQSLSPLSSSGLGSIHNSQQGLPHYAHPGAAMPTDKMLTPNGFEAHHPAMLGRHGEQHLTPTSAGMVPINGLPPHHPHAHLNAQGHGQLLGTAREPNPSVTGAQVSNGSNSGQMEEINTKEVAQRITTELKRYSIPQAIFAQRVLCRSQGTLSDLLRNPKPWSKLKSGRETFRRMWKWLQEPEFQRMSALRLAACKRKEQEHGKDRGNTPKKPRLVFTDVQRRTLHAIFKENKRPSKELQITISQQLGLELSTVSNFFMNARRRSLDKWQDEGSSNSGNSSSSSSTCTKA
Paired box protein Pax-6 (Homo sapiens), sequence (P26367 whole entry, looked up): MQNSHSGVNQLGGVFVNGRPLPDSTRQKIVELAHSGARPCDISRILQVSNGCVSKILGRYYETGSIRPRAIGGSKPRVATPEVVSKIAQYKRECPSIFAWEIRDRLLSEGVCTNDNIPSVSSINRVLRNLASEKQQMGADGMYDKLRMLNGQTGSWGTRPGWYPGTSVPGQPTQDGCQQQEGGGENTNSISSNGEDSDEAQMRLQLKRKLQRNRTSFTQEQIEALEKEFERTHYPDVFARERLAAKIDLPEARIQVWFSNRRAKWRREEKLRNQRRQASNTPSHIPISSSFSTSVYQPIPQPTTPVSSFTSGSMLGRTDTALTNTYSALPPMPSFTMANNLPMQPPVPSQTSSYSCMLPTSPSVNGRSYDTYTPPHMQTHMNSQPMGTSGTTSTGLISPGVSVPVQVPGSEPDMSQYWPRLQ
Hypoxia-inducible factor 1-alpha (Homo sapiens), sequence (Q16665 whole entry, looked up): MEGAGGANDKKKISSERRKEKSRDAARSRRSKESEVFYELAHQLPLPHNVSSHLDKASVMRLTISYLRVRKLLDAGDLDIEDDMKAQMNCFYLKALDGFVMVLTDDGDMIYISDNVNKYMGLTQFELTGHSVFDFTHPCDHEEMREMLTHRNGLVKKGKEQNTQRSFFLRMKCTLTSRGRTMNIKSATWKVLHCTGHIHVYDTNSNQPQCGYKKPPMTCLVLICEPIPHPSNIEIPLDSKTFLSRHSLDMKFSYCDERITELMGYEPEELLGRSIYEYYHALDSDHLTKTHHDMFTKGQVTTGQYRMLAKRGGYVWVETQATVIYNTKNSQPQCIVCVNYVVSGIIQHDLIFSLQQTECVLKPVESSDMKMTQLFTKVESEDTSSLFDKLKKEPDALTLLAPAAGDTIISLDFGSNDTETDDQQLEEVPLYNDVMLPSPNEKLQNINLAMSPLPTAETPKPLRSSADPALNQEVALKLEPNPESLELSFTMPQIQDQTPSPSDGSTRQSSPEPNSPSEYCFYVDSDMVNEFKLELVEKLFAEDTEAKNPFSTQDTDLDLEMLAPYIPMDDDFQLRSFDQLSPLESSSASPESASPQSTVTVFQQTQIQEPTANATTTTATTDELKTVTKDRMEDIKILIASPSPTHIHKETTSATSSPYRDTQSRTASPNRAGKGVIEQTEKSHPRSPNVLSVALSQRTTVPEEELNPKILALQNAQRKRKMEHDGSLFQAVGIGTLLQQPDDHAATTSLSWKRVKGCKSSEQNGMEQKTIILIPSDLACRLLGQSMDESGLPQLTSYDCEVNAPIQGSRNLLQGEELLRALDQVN
Transcription factor Sp1 (Homo sapiens), sequence (P08047 whole entry, looked up): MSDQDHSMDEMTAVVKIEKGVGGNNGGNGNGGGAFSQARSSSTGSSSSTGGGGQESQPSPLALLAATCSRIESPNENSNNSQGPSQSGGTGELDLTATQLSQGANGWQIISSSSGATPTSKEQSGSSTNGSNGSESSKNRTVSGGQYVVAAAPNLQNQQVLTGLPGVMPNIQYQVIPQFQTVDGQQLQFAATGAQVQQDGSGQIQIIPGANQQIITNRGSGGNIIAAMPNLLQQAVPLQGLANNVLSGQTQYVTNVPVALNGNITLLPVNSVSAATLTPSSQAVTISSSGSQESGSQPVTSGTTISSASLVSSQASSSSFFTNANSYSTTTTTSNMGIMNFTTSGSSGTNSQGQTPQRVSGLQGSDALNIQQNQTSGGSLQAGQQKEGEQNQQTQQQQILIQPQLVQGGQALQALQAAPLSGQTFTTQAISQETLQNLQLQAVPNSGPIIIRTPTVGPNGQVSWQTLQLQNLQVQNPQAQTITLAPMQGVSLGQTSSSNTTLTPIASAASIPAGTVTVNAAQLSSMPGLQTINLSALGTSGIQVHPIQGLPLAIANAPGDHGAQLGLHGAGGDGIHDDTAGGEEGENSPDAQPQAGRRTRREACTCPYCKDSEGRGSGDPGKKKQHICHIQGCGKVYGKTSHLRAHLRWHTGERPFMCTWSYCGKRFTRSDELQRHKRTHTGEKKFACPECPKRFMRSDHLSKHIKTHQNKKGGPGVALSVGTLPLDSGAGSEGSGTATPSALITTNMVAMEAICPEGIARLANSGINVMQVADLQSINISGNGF
Signal transducer and activator of transcription 3 (Homo sapiens), sequence (P40763 whole entry, looked up): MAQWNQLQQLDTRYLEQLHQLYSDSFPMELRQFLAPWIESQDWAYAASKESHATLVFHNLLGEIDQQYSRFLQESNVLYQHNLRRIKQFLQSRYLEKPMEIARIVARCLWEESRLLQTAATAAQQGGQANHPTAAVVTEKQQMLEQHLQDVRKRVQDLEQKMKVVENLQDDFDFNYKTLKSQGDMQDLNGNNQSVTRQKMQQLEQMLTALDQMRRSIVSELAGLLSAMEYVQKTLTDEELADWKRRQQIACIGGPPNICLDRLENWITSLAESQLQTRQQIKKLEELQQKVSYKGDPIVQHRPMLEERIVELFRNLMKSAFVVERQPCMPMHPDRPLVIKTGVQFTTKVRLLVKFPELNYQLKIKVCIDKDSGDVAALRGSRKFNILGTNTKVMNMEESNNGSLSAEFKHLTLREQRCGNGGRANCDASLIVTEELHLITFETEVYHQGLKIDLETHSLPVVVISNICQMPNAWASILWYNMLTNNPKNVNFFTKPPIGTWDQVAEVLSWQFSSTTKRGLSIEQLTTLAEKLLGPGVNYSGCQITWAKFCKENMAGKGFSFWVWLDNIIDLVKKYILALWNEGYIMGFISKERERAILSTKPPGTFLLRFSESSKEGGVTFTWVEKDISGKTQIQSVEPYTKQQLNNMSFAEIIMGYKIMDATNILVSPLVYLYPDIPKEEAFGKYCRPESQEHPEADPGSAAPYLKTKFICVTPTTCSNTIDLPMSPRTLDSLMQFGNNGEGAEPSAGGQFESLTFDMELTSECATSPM

Regarding `O=C(OCCOCCOCCOC(=O)c1ccccc1)c1ccccc1`, the molecule was called inactive in [1], in experiment [2], in [3], in experiment [4], in [5] and in [6]. Moreover, the molecule was classed as inactive in experiment [7], in experiment [8], in [9], in experiment [10], in experiment [11] and in experiment [12]. In addition, the outcome in [13], in experiment [14], in [15], in [16], in [17] and in experiment [18] was inactive.

For the molecule `OCCCC(F)(F)C(F)(F)C(F)(F)F`, the molecule was called inactive in experiment [1], in experiment [2], in experiment [3], in experiment [4], in [5] and in [6]. Moreover, the molecule was called inactive in experiment [7], in [8], in [9], in [10], in experiment [11] and in experiment [12]. For the same molecule, the molecule was called inactive in [13], in experiment [14], in experiment [19], in experiment [15], in [16] and in experiment [17]. Also, in experiment [18], the molecule was classed as inactive.

On to `CCCCC(CC)COP(=O)(O)OCC(CC)CCCC` (stereo not given), for which the molecule was classed as inactive in experiment [1], in experiment [2], in experiment [3], in [4], in [5] and in experiment [6]. Also, the result in experiment [7], in experiment [20], in experiment [9], in experiment [10], in experiment [11] and in [19] was inactive. Moreover, the result in experiment [15], in experiment [16], in experiment [17] and in experiment [18] was inactive. The half-maximal activity concentration (AC50) in experiment [12] was 9.1 µM (active); in [13], 5.45 µM (active).

The term AC50 denotes the midpoint of the concentration-response curve, whichever way the signal moves.

These data come from PubChem BioAssay (EPA / NIEHS).
